Source: PubChem (National Center for Advancing Translational Sciences (NCATS))
GPT2 inh = GPT2 alanine aminotransferase inhibition; 100,000 compounds, 0.25% hits; Potency, µM (titrated, usually from 57.7 µM), for inactives: top-dose activity change, negative = inhibition, actives largely listed as inhibitors; AID 1671188; Recombinant GPT2, coupled pyruvate oxidase/HRP Amplex Red fluorescence; Q8TD30; also: nearly all actives have a fitted effect of over 60% in size
Target sequence (Q8TD30 whole entry, looked up): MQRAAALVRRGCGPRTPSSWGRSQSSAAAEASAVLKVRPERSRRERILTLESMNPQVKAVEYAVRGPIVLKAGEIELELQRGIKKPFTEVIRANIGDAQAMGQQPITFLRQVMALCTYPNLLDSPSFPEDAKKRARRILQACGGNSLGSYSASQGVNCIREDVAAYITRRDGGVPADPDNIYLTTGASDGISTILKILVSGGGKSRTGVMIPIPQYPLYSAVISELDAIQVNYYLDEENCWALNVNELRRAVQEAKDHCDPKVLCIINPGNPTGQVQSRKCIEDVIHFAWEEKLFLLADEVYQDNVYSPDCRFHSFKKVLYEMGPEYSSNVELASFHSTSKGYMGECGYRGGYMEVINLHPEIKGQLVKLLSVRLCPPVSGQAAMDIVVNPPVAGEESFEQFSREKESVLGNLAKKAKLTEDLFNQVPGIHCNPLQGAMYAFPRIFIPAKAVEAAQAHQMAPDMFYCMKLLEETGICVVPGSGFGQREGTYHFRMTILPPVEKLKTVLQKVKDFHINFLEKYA
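GPT2 10ng/uL, a-KG 250uM, L-Ala 2mM, HEPES pH7.5 + 0.0001% Tween; 30 min RT. Then Amplex mix (PO/HRP/ThPP), 30 min RT dark, fluorescence. AOA 50uM used as positive control.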
3T3 cytotox = cytotoxic compounds in NIH 3T3 cells; Potency, µM (top dose mostly 96.7 µM), for the others: at the highest dose activity change, negative = cytotoxicity, most hits filed as inhibitors; NIH 3T3 viability, CellTiter-Glo ATP luminescence, 48-72 h; AID 1345082; 94,000 compounds, 4.3% hits; also: nearly all actives have a fitted effect of over 55% in size
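Mouse fibroblast NIH 3T3 cells, 400 per well, received compound via pintool and were incubated for 48 or 72 hr prior to CellTiter-Glo ATP luminescence measurement.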
Luciferase inh = Photinus pyralis luciferase inhibition | purified P. pyralis luciferase, luminescence, biochemical | 76,000 compounds, 2.5% hits | Potency, µM (highest dose often 115 µM), actives largely listed as inhibitors | AID 1347043; also: nearly all actives have a fitted effect of over 65% in size
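Cell-free enzyme assay, 10nM P. pyralis luciferase, luciferin and ATP each at 10uM. Inhibition profiled over a 6-point titration, read as luminescence.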
hNpr1 antagonist = antagonists of human natriuretic peptide receptor Npr1. P16066. HEK293 hNpr1 GloSensor cGMP, ANP-stimulated luminescence. Potency, µM (series often up to 46.3 µM), for the others: at the top dose activity change, negative = inhibition, hits mostly inhibitors. 76,000 compounds, 1.6% hits; calls by dose curve; also: nearly all actives have a fitted effect of over 60% in size
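Compound pre-incubated 30 min at room temperature on GloSensor-loaded HEK293 cells stably carrying hNpr1 and the pGS-40F cGMP biosensor. Stimulation uses hNppA at 0.1 nM final; luminescence is taken at baseline and 20 min post-agonist.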
HEK cytotox = cytotoxic compounds in HEK 293 cells; HEK 293 viability, ATP luminescence (CellTiter-Glo), 48-72 h; Potency, µM (doses to about 115 µM), for the others: top-dose activity change, negative = cytotoxicity, most hits filed as inhibitors; 94,000 compounds, 6.6% hits; also: nearly all actives have a fitted effect of over 60% in size
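HEK 293 seeded at 250 cells/well receive compound via pintool. After 48 or 72 hr at 37 degree Celsius, 5% CO2 and 95% humidity, CellTiter-Glo is dispensed and luminescence read following 10 min at room temperature.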
Starred values were filed as active, the others as inactive; i = inactive; u = inconclusive; x = not tested or not shown; ! = a repeat was not active; [ ] = dose if it differs, or a comment. An excerpt weighted towards active compounds, which were near 10% of everything screened. Unless noted, calls follow the shape of the dose curve; as a rule, active = well fitted curve in the direction sought with a large enough effect; inconclusive = small, poorly fitted or top-dose-only effect, or another doubt; inactive = no such curve, though single readings can be large; an effect the other way counts as inactive or inconclusive. % is scaled to controls: 0 for no effect and ±100 for the full control effect; potency is read from the fitted curve at half-maximal effect.

SMILES | GPT2 inh | 3T3 cytotox | Luciferase inh | hNpr1 antagonist | HEK cytotox
O=C(Nc1ccc(F)cc1)N1Cc2[nH]cnc2C[C@H]1c1nc(-c2ccc(F)cc2)no1 | 1%[88.5 µM] | u | u | -15%[70.6 µM] | u
CCS(=O)(=O)c1ccc2oc([C@H]3CCN(Cc4c[nH]c5ccccc45)C3)nc2c1 | 0%[88.5 µM] | u | i | -10%[70.6 µM] | u
O=C(c1ccccc1)N1CCN(c2nccc(Nc3ccccc3F)n2)CC1 | -2% | u | x | x | u
CCC(=O)N1CCc2c(C(=O)NCc3ccc(OC)cc3)cccc21 | -3% | -16% | i | -2% | -17%
COc1ccc(F)cc1-c1ccc(CN2CCCCC2C(=O)N2CCCN(C(C)=O)CC2)cc1 (configuration not stated) | x | -35% | x | x | 45µM*
CC(C)Cc1cc(CNC(=O)Nc2nnc(C(C)(C)C)s2)on1 | i | u | i | -22% | 45µM*
O=C(Nc1ccccc1)N1CCC(c2nn(-c3ccccn3)c(=O)[nH]2)CC1 | -4% | -15% | x | x | i
O=C(NC1CCN(C(=O)c2ccc(-c3cccs3)cc2)CC1)c1ccccc1F | -2% | u | x | x | u
O=C(NCCc1ccncc1)c1coc(COc2ccc(F)cc2Cl)n1 | -9% | u | i | -10% | 32µM*
CNC(=O)c1cccc(-c2cnc(Nc3ccc(F)c(Cl)c3)c3c2CCO3)c1 | -14%[88.5 µM] | u | 10µM* | -23%[70.6 µM] | 28µM*
COc1ccc(F)cc1-c1ccc(CN2CCCCC2C(=O)NCC(F)F)cc1 (configuration not stated) | x | u | x | x | 35µM*
Cc1ccc(C)c(-n2nc(-c3c(C)nc4scc(CC(=O)NCc5ccco5)n4c3=O)cc2C)c1 | i | u | i | -19% | 35µM*
Cc1noc(C)c1-c1cc2cc(CN(C)C)oc2c(NCc2cccc(F)c2)n1 | i | u | i | -2%[70.6 µM] | u
CCOC(=O)N1CCC(c2noc3nc(C)cc(C(=O)NC)c23)C1 (configuration not stated) | x | -23% | x | x | 2%
O=C(NCc1ccc(Cl)cc1)C1CCCN(c2cnn(Cc3ccccc3)c(=O)c2)C1 (configuration not stated) | i | u | i | -14% | u
COc1ccc(NC(=O)c2cc(-c3ccc[nH]3)n[nH]2)c(OC)c1 | 5% | -25% | 20µM* | -17% | u
O=C(Cc1cccc(C(F)(F)F)c1)N1CCCc2ncc(C(=O)N3CCCC[C@@H]3c3ccccc3)cc21 | -11% | u | i | u | 79µM*
Cc1cccc(N2Cc3c(NCCCc4ccccc4)ncnc3N(C)CC2=O)c1 | u | 45µM* | x | x | u
c1ccc(-c2nnc([C@H]3CCN(Cc4ccco4)C3)o2)cc1 | i | -8%[174 µM] | 50µM* | -2%[70.6 µM] | u
O=C(NCc1cccnc1)c1ccc(-c2ccc(N3CCSCC3)nc2)cc1 | u | 4.5µM* | u | 11µM* | 10µM*
O=C(c1ccc(F)cc1Cl)N1CCC(n2cc(-c3nc(-c4ccccc4)no3)nn2)CC1 | i | u | u | 18µM* | u
CO[C@@H]1[C@]2(O)C(=O)N3/C=C\C(C)(C)c4[nH]c5ccccc5c4/C=C\3C(=O)N2[C@]23[C@H](CO)C(C)(C)N2c2ccccc2[C@]13O | 3%[27.3 µM] | x | x | x | x
CC1=C[C@@H](CNC(=O)Cn2cnnn2)[C@H](C(C)C)C[C@H]1Cc1nc2ccc(C)cc2[nH]1 | i | u | i | -23%[70.6 µM] | 89µM*
COC1CN(C(=O)Nc2cccc(C#N)c2)CCC(=O)N(C)c2ccccc21 (configuration not stated) | -1%[27.3 µM] | u | x | x | -16%[57.5 µM]
Cc1cccc(-c2cccc(CN3CCC(N[S+](C)(=O)[O-])CC3)c2)c1 | -5% | u | x | x | u
SMILES | GPT2 inh | 3T3 cytotox | Luciferase inh | hNpr1 antagonist | HEK cytotox
Cc1ccc(C(=O)N2CCC(F)(C(=O)N3CCOCC3)CC2)s1 | 4% | 2% | x | x | -1%
O=C(NCc1ccc(F)cc1F)C1CCCCN1Cc1ccc(-c2ccsc2)cc1 (configuration not stated) | -10% | u | x | x | 28µM*
CC(C)NC(=O)c1nc(-c2cccc(C(F)(F)F)c2)c2ccccn12 | 1%[88.5 µM] | 89µM* | i | 13% | 79µM*
Cc1ccc(NC(=O)N2CCc3c(C(=O)NC(C)c4cccnc4)cccc32)cc1 (configuration not stated) | 2% | u | 0.4µM* | 4.5µM* | u
COc1ccc([C@H]2C[C@@H](O)[C@@H](O)[C@@H]2NCc2ccc(Cl)cc2)cc1 | u | u | i | -21%[70.6 µM] | 100µM*
COc1ccccc1-c1cccc(CN2CCCC(C(=O)Nc3cccc(Cl)c3)C2)c1 (configuration not stated) | -6% | 16µM* | x | x | 25µM*
COc1ccc(C(=O)N[C@@H]2CCC[C@@H]2C(=O)NCc2ccccn2)cc1 | i | -9% | i | 2% | 0%
COc1ccc(C2Cn3cnc(C(=O)N4CCC(C(=O)NCCC5=CCCCC5)CC4)c3CO2)cc1 (configuration not stated) | i | i | i | 4% | 1%
Cn1nc(C2CC2)n(C2CCN(C(=O)CCCc3ccccc3)CC2)c1=O | 3% | -27% | x | x | -14%
Cc1cc(C)n(CCC(=O)N2[C@@H]3CC[C@H]2CC(NC(=O)c2ccc(F)cc2)C3)n1 (some centres not stated) | i | -22% | i | -5% | -10%
COc1ccc(-c2cc(CC3(NCc4ccccc4O)COC3)no2)cc1 | 4%[88.5 µM] | u | i | -18%[70.6 µM] | 100µM*
O=C(Cc1cccc(Cl)c1)NC1CCN(C(=O)c2ccc(-c3cccs3)cc2)CC1 | -11% | u | x | x | u
Cc1ccc(CC(=O)N2CCN(c3cc(-c4cccs4)[nH]n3)CC2)cc1 | i | u | i | -21% | u
COc1ccccc1-c1ccc(CN2CCC(NC(=O)Cc3ccc(F)cc3)C2)cc1 (configuration not stated) | i | 40µM* | x | x | 40µM*
COc1ccccc1-c1ccc(C(=O)N2CCC(NC(=O)c3ccc(Cl)nc3)CC2)cc1 | -5% | u | x | x | u
O=C(Nc1ccccc1F)NC1CCN(Cc2cccc(-c3ccc(F)c(F)c3)c2)CC1 | x | 11µM* | x | x | u
N#CC1CCN(C(=O)C2CCN(Cc3ccccc3-c3ccccc3F)CC2)CC1 | i | u | x | x | u
Cc1ccccc1-n1nc(C)c([C@H]2C=C[C@@H](OC(=O)NC(C)C)C2)c1C | -5%[88.5 µM] | 25µM* | i | -13%[70.6 µM] | u
C[C@]1(CO)[C@H]2Cc3sc(NC(=O)c4ccc(F)cc4)nc3[C@@H](CC(=O)O)[C@]2(C)CC[C@H]1O | 0% | -1% | i | 1% | 3%
